# System: tubulin (bovine brain)
# Assay: tubulin polymerization end-point dOD, fold change relative to DMSO vehicle; higher = more polymerization (stabilization)
# Settings: 50 µM; 60 min; 37 °C
# Outline: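 Plates were warmed to 37°C in a Tecan reader and read at 340 nm every minute for 1 hour. Beforehand, bovine brain tubulin (4 mg/ml in G-PEM buffer containing PIPES pH 6.9, MgCl2, EGTA and GTP) from the Cytoskeleton HTS-Tubulin polymerization kit was assembled on ice with compound at a final 50 μM in 0.5% DMSO in 384-well plates. Each value is the end-point change in optical density, expressed as percent fold change relative to DMSO vehicle, with runs scaled using the means and standard deviations of DMSO and reference-control wells.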
row,SMILES,tubulin polymerization end-point dOD [%]
1,Cc1ccc(C(=O)Nc2nc3ccc(Cl)cc3s2)cn1,-82.9
2,Cc1ccc(C)c(NC(=O)CSc2nc3ccc(C(C)C)cc3cc2C#N)c1,-39.1
3,CCc1cc2cc3c(cc2nc1SCC(=O)Nc1ccccc1Cl)OCCO3,11.4
4,CCCn1c(NC(=O)C2CC(=O)N(c3ccc4c(c3)OCCO4)C2)nc2ccccc21 (stereo not given),-4.32
5,COc1ccc(Br)cc1-c1nc(CN2C(=O)NC(C)(c3ccccc3)C2=O)cs1 (stereo not given),88.8
6,N#Cc1cc2cc3c(cc2nc1SCC(=O)Nc1ccccc1Cl)OCCO3,17.2
7,O=C(NC1=NCCS1)c1sc2cccc(F)c2c1COc1ccccc1,34.2
8,COC(=O)Nc1nc2cc(C(=O)c3ccccc3)ccc2[nH]1 [Mebendazole],6.22
9,O=C(Nc1ncc(Cc2ccccc2Cl)s1)c1ccncc1,-29.4
10,Cc1ccccc1/C=N/N=C1\NC(=O)C(Cc2ccccc2C)S1 (stereo not given),-10.8
11,COc1ccc2nc(/C=C/c3cccc(F)c3)sc2c1,6.83
12,CCOc1ccc(C(=O)N(Cc2cccs2)Cc2cc3cc(C)ccc3[nH]c2=O)cc1,27.2
13,CCOc1ccc(C2=[NH+]c3ccccc3C(c3cccnc3)=NN2)cc1,109
14,Oc1ccccc1-c1nc2ccc(Cl)cn2c1NCc1ccc2c(c1)OCO2,7.3
15,Cc1ccc2cc(C#N)c(SCC(=O)c3ccc(F)cc3)nc2c1C,20
16,Cc1csc(NC(=O)CSc2nnc(-c3cccnc3)n2-c2ccccc2C)n1,-45.1
17,COc1ccc(CNc2c(-c3ccc(O)cc3O)nc3cnccn23)cc1,30.8
18,CCc1noc(CSc2ncnc3scc(-c4ccc(C)cc4)c23)n1,30.2
19,COc1cccc(/C=C(/Cl)c2nc3cc(OC)c(OC)cc3c(=O)[nH]2)c1,42.1
20,Cc1ccc(C(=O)Nc2ncc(Cc3ccccc3Br)s2)cn1,-35.9
21,Cc1ccc(C(=O)Nc2nc3ccc(Oc4ccccc4)cc3s2)cn1,15.6
22,CCc1ccc2nc(SCC(=O)Nc3ccccc3N3CCOCC3)c(C#N)cc2c1,-7.7
23,O=C1CCCN1c1ccc(S(=O)(=O)Oc2ccc(Cl)cc2)cc1,-18.4
24,COc1ccc(Cc2cnc(NC(=O)c3sc4ccccc4c3Cl)s2)cc1,169
25,CCc1cc2cc(OC)ccc2nc1SCC(=O)Nc1ccccc1Cl,-96.6
26,Cc1cccc(/C=N/N=C2\NC(=O)C(Cc3cccc(C)c3)S2)c1 (stereo not given),9.8
27,COc1ccccc1Nc1nc(-c2ccc(S(C)(=O)=O)cc2)cs1,104
28,CCC1c2ccsc2CC[NH+]1Cc1ccc(N2CCCC2=O)cc1 (stereo not given),-43.7
29,COc1cc(OC)cc(C(=O)N(Cc2ccccc2OC)Cc2cc3c(C)ccc(C)c3[nH]c2=O)c1,12.8
30,Cc1ccc(-c2csc3ncn(CC4CCCCO4)c(=O)c23)cc1 (stereo not given),-190

# Reference: the supplement of paper PMC4380459
